Source: PubChem (Center for Chemical Genomics, University of Michigan)
Dicer processing: inhibitors of human Dicer processing of pre-microRNA. Q9UPY3. cat-ELCCA pre-miR-21 Dicer processing, chemiluminescence; stronger effect = higher value. z-score at 25 µM. hit rate 6% among 47,000. AID 1347074; in the data active = z-score above about 3, passing the limit was not always enough;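 also: plate controls were vehicle for no effect and no enzyme for full effect; higher signal means more uncleaved substrate so more Dicer inhibition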
Target sequence (Q9UPY3 whole entry, looked up): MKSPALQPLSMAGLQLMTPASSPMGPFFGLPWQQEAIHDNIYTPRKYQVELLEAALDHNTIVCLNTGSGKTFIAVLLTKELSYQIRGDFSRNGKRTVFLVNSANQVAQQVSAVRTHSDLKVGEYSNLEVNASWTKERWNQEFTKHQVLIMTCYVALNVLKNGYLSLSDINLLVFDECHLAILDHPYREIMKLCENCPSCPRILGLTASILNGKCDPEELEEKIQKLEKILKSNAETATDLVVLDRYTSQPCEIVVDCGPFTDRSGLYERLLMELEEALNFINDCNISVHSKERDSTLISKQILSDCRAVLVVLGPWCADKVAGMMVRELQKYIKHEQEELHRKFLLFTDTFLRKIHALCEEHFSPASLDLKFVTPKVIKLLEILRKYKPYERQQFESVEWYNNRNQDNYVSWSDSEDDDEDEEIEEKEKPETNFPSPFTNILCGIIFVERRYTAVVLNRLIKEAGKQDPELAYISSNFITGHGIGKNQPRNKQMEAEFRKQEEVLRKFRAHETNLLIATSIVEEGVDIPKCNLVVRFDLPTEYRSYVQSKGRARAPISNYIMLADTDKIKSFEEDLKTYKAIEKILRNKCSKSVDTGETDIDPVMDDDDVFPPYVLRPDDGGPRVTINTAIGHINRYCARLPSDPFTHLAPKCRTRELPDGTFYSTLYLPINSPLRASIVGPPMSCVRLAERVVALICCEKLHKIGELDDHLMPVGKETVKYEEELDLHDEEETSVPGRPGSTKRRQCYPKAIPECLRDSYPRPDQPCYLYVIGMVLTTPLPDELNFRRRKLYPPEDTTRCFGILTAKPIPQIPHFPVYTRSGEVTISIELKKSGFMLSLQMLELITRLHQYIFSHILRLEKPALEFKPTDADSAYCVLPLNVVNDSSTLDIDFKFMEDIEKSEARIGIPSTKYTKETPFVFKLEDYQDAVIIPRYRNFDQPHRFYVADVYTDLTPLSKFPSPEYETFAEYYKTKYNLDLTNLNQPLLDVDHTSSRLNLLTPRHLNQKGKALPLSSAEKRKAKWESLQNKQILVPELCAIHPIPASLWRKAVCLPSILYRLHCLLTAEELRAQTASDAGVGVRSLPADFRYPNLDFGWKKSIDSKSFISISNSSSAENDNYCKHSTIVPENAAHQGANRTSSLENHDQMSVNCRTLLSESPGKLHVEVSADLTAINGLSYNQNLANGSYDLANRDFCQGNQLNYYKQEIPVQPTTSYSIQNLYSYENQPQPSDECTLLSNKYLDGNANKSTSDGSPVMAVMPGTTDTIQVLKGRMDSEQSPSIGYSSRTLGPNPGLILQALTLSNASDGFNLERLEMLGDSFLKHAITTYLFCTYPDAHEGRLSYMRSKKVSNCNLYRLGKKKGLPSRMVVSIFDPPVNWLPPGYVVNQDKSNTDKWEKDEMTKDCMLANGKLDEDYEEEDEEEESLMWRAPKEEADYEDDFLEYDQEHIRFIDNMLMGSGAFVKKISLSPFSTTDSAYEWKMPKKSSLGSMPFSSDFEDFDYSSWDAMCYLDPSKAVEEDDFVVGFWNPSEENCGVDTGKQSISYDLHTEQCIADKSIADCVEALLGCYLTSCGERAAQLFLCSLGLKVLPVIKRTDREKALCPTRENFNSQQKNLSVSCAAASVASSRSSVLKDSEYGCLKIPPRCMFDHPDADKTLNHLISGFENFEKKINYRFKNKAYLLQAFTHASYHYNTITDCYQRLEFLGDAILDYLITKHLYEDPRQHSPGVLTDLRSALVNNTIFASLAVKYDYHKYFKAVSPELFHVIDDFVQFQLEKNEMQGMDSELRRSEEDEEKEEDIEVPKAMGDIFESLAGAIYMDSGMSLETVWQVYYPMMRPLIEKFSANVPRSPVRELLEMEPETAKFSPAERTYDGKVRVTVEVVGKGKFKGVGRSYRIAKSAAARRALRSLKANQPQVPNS
* marks the source's active call; other numbers are inactive results. The entries come from a sample that favours hits as a whole.

SMILES | Dicer processing
C=CCNc1nc(-c2ccc(O)c(OC)c2)cs1 | -0.25
CC(=Nc1ccc(Cl)cc1)c1ccsc1 | 0.26
Cc1cc(C)nc(Nc2nc3ccccc3o2)n1 | 4.6*
CCSCCOC(=O)C1=C(C)NC2=C(C(=O)CC(C)(C)C2)C1c1ccc(OC(C)=O)c(OC)c1 (configuration not stated) | 0.17
CC1(C)Cc2c(C#N)c(SCc3ccccc3)nc(N3CCOCC3)c2CO1 | -1.2
Cc1ccc(C2CC(C(F)(F)F)n3ncc(C(=O)O)c3N2)cc1 (configuration not stated) | 0.54
CCOC(=O)NC1(NCC(C)C)Oc2ccccc2O1 | 6*
O=C1NCCCCC1NS(=O)(=O)c1ccc(OC(F)(F)F)cc1 (configuration not stated) | 1.1
Nc1ccc(-c2nc3c(Cl)c(N)ccc3[nH]2)cc1 | 3.4*
O=C(NC1CCCC1)NS(=O)(=O)c1ccccc1Cl | 3.2*
COc1ccc(-c2c(C#N)c(N)nc3c2CCCCCC3)cc1 | -0.04
Cc1cccc(C)c1Nc1nc2c(C)cc(C)c(C)c2s1 | 4.2*
CCOC(=O)C1=C(C)NC2=C(C(=O)CC(c3ccccc3)C2)C1c1cccc2ccccc12 (configuration not stated) | 0.44
C=CCN1C(=O)C2(/C(=C(/O)c3ccc(C)cc3)C(=O)C(=O)N2CCCOC)c2ccccc21 (configuration not stated) | 0.49
C#Cc1cccc(NCN2C(=O)c3ccccc3C2=O)c1 | 3.1*
Cc1ccc(-c2noc(-c3cncc(C#Cc4ccccc4)c3)n2)cc1 | -0.17
CC(c1ccccc1)C1CC(=O)N(Cc2ccco2)C1=O (configuration not stated) | 1.9
CCOC(=O)CCc1c(C)nc2c(-c3ccc(F)cc3)c(C)[nH]n2c1=O | 0.13
Cc1ccc(CNC(=S)NN(C)C)cc1 | 1.6
Cc1ccc(SCc2ccccc2-c2nc3ccccc3[nH]2)cc1 | -1.4
O=C(c1cc2ccccc2s1)N1CCOCC1 | 3.2*
O=C1c2cccc3c(Br)ccc(c23)C(=O)N1CCc1ccccn1 | 24
C=CC(=C)CC(NC)c1ccccc1 (configuration not stated) | 1.5
COc1ccc(NC(=O)c2scc(S(=O)(=O)C(C)C)c2N)cc1 | -0.51
Cc1ccc(C2CC(=O)c3c(S(C)=O)sc(C#N)c3C2)cc1 (configuration not stated) | 3.6*
SMILES | Dicer processing
O=C1CCCc2nc3c(cc21)C(=O)CCC3 | 4*
Oc1ccccc1-c1nc(-c2ccccc2)no1 | 0.04
Cc1cc(C)nc(N2CCN(C(=O)CSc3nc4ccccc4nc3N3CCCCC3)CC2)n1 | 2.6
Cc1ccc2ccc(C(Nc3ccccn3)c3ccc(Br)cc3)c(O)c2n1 (configuration not stated) | 5.7*
CCn1c2ccccc2c2cc(C3C(C(=O)OCC4CCCO4)=C(C)NC4=C3C(=O)CCC4)ccc21 (configuration not stated) | 0.8
CCOC(=O)NNC(=S)Nc1cccc(C(F)(F)F)c1 | -0.65
Cc1cccc(N(C(=O)Nc2cccc(Cl)c2)C2=NCC(C)(C)S2)c1 | -1.7
COc1ccc2c(c1)CCc1sc(NC(=O)c3ccco3)nc1-2 | 3.1*
CN(C)c1ccc([N+](=O)[O-])cc1C(F)(F)F | -1.6
COCCNS(=O)(=O)c1ccc(C)c(-c2nnc3c4ccccc4c(C)nn23)c1 | 1.4
CCN=C(Nc1ccc(C(C)(C)C)cc1)SCC1CC1 | 0.11
CCOC(=O)c1sc(NC(=O)C2CCCC2)c(C(=O)OCC)c1C | -0.74
O=c1cc(-c2ccccc2)nc2c(-c3ccccc3)c(C(F)(F)F)[nH]n12 | 4*
Cc1ccc(O)c(C2=NN3C(C2)c2ccccc2OC3c2ccncc2)c1 (configuration not stated) | 2.3
CCOc1ccc(C2Nc3ccccc3-c3cc(C)nn32)cc1 (configuration not stated) | 3.2*
Nc1nc(-c2ccc3ccccc3c2)cs1 | 0.5
O=C(Nc1cc(C(F)(F)F)cc(C(F)(F)F)c1)Nc1sccc1Cl | 0.66
CCOC(=O)CNC(=S)Nc1ccccc1N | 2.6
NC(=O)NC(=S)NC(=O)c1ccccc1Cl | -2.3
CCOC(=O)c1cc(C)nc(Sc2ccccn2)c1C#N | -2.4
Cc1ccc(Cl)cc1S(=O)(=O)N1CCN(S(=O)(=O)c2cc(Cl)ccc2C)C(C)C1 (configuration not stated) | -0.1
COc1ncc(C(=O)NNC(=O)c2ccno2)cc1[N+](=O)[O-] | -0.5
CCOc1ccc(C2SC[C@H](C(=O)O)N2C(C)=O)cc1 (some centres not stated) | -0.05
CCOC(=O)CSCN1CCCCC1 | 0.63
Cc1onc(-c2c(Cl)cccc2Cl)c1NC(=O)NC(=O)c1c(Cl)cccc1Cl | 0.74
SMILES | Dicer processing
COC(=O)c1nc2nc(C)cc(C)n2n1 | 2.8
COc1ccc(C2C3CCc4ccccc4C3=NN2C(=O)CN2CCN(C)CC2)cc1 (configuration not stated) | -5.2
CCN(C(=S)Nc1c(C)cccc1Cl)c1ccccc1 | 0.1
COC(=O)c1c(NC(=O)c2cc3ccccc3c(=O)o2)sc2c1CCC2 | -1.3
CSCCC1Oc2ccccc2C2CC(c3ccccc3O)=NN12 (configuration not stated) | 3.8
COC(=O)C(O)(NC(=O)c1cccc(Cl)c1)C(F)(F)F (configuration not stated) | -0.75
COc1ccccc1NC(=O)Nc1c(SC)nsc1SC | -0.75
CCSC1=N/C(=C\c2cc(Br)ccc2OC)C(=O)S1 | 0.42
COc1ccc(-c2csc3nc(-c4ccc(F)cc4)oc(=O)c23)cc1 | 0.76
C/C=C(\C)C(=O)NC(=S)NNC(=O)c1cccnc1 | -0.32
COc1ccc2nc3ccccc3c(N)c2c1 | 4*
CNC(=O)c1cc(OC)ccc1Br | 0.06
Cc1ccc2c(c1)C(C)(c1ccccc1)CC(C)(C)N2C(=O)CSc1nncn1C (configuration not stated) | 5.6*
CC(C)c1ccc(Nc2c(Nc3ccc(C(C)C)cc3)c(=O)c2=O)cc1 | -0.03
Cc1cccc(C2CC(c3ccccc3Cl)Nc3nc(N)nn32)c1 (configuration not stated) | -0.71
Cn1c(NCCCO)nc2c1c(=O)n(Cc1ccc(Cl)cc1)c(=O)n2C | 2.4
Cc1ccc(C(=O)N(c2cccc(Cl)c2)c2nc3ccccc3s2)c([N+](=O)[O-])c1 | -0.06
Cc1oc2cc(O)cc(O)c2c(=O)c1-c1ccccc1 | 1.3
Cc1ccc(CNc2ccc(N3CCOCC3)c(Cl)c2)s1 | 1.4
CC12CCC(=O)C=C1C[C@@H](C(=O)OC1CCCC1)C1C2CCC2(C)C1CC[C@@]21CCC(=O)O1 (some centres not stated) | -1.6
CCCCNC(=O)C(=O)NCCN1CCOCC1 | 2.5
COc1ccc(NC2CC(=O)N(c3ccccc3OC)C2=O)cc1 (configuration not stated) | -1.2
Cc1c(C)c(C)c(C(=O)/C(=N/N)c2ccccc2)c(C)c1C | 0.85
O=C1c2oc3ccccc3c(=O)c2C(c2ccc(O)cc2)N1c1ccccn1 (configuration not stated) | 5.1*
OCCN1CCN(CCCN2c3ccccc3Sc3ccc(Cl)cc32)CC1 | 32
